# From the supplement of paper PMC10849652
# Targets with a hit are over-represented here; the source holds about 7,900 in all. About 0.6% of all pairs of compound and target were hits. A number with no mark means an inactive call.
# Experiments:
# Experiment in all cases: log2 fold change, soluble protein after heating vs DMSO (PISA); higher = thermal stabilisation; K562 cells, 10 uM, 30 min; active = over 0.2 and 3.5 SD of the protein, either way, in both replicates (recomputed)
# [1] = compound: NC(=O)Nc1cc(-c2cccc(F)c2)sc1C(=O)N[C@H]1CCCNC1
# Summary of the method: (§1)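 Aliquots of K562 cells (2×10^6 cells/mL) treated with 10 μM compound for 30 min were heated for 3 min over 48°C-58°C. After pooling and extraction in PBS with 0.5% NP-40 at 4°C, soluble protein from a 21,000xg, 90 min spin was quantified by TMTpro 16plex LC-MS/MS with channel sums equalised. Thermal stability is expressed against control samples, from duplicates, as a log2 fold change.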
# [2] = compound: NC(=O)c1cnc(N[C@@H]2CCCC[C@@H]2N)nc1Nc1cccc(-n2nccn2)c1
# Summary of the method: as §1
# [3] = compound: NC1(c2ccc(-c3nc4ccn5c(=O)[nH]nc5c4cc3-c3ccccc3)cc2)CCC1
# Summary of the method: as §1
# [4] = compound: NCC(=O)Nc1ccc(-n2nc(C(F)(F)F)cc2-c2ccc3c(ccc4ccccc43)c2)cc1
# Summary of the method: as §1
# entinostat = compound: Nc1ccccc1NC(=O)c1ccc(CNC(=O)OCc2cccnc2)cc1 [entinostat]
# Summary of the method: as §1
# vorinostat = compound: O=C(CCCCCCC(=O)Nc1ccccc1)NO [vorinostat]
# Summary of the method: as §1
# citarinostat = compound: O=C(CCCCCCNC(=O)c1cnc(N(c2ccccc2)c2ccccc2Cl)nc1)NO [citarinostat]
# Summary of the method: as §1
# silmitasertib = compound: O=C(O)c1ccc2c(c1)nc(Nc1cccc(Cl)c1)c1ccncc12 [silmitasertib]
# Summary of the method: as §1
# [5] = compound: O=C1NC(=O)C(c2cnc3ccccn23)=C1c1cn2c3c(cc(F)cc13)CN(C(=O)N1CCCCC1)CC2
# Summary of the method: as §1
# [6] = compound: c1cc(OCCN2CCCCC2)cc(-c2n[nH]c3ccc(-c4nnc[nH]4)cc23)c1
# Summary of the method: as §1
# Sequence of UniProt Q9UKD1 (Q9UKD1 whole entry, looked up): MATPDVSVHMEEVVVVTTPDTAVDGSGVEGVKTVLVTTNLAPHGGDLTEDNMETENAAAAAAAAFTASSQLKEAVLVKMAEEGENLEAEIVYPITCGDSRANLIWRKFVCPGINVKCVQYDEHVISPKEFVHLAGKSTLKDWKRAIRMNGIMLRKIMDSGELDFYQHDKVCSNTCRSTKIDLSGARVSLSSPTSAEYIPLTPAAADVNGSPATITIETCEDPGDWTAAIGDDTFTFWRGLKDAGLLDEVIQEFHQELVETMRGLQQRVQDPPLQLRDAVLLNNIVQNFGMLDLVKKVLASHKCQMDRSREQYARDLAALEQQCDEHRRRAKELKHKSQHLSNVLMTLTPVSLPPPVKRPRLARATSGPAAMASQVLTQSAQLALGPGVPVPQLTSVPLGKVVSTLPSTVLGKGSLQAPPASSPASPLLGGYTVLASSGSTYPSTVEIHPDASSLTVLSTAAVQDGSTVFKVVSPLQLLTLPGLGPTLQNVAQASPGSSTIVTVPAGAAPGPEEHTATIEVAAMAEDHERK
# Sequence of UniProt P69905 (P69905 whole entry, looked up): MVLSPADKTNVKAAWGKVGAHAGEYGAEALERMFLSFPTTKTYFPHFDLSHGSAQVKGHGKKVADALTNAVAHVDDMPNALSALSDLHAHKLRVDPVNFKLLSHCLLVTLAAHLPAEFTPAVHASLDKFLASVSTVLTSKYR
# Sequence of UniProt Q96I24 (Q96I24 whole entry, looked up): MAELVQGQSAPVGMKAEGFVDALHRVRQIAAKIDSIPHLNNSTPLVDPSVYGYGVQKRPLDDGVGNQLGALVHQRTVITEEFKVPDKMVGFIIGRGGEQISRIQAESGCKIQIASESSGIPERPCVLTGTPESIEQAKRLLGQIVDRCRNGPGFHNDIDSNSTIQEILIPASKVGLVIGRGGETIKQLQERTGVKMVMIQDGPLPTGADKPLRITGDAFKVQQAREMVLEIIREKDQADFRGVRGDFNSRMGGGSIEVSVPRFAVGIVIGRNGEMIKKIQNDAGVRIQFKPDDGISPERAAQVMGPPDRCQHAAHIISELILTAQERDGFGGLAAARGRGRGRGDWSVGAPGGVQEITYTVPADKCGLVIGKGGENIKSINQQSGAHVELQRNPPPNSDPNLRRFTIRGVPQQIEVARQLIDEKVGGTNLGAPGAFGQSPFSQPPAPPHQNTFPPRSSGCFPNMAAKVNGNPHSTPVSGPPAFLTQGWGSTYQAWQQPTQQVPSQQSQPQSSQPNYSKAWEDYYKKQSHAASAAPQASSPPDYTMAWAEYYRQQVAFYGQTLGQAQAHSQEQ
# Sequence of UniProt P05362 (P05362 whole entry, looked up): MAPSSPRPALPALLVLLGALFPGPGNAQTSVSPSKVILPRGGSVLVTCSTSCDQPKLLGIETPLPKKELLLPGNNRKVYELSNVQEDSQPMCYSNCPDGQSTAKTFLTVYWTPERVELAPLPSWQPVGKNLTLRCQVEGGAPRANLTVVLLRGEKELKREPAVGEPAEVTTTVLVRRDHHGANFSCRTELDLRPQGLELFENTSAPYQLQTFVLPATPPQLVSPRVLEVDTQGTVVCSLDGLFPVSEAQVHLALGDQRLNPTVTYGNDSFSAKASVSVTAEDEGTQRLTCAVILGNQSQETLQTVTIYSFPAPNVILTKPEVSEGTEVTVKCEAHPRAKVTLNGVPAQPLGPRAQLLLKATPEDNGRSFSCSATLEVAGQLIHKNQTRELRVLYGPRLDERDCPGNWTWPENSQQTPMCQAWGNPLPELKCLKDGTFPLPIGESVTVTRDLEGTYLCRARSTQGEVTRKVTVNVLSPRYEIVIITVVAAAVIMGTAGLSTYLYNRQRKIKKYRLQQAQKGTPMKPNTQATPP
# Sequence of UniProt Q92522 (Q92522 whole entry, looked up): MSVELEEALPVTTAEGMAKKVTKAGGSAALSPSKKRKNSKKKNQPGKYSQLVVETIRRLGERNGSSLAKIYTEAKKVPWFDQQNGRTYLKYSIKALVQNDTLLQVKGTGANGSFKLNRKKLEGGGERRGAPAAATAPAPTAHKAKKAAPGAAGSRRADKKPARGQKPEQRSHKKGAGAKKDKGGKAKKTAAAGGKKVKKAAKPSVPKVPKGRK
# Sequence of UniProt Q92947 (Q92947 whole entry, looked up): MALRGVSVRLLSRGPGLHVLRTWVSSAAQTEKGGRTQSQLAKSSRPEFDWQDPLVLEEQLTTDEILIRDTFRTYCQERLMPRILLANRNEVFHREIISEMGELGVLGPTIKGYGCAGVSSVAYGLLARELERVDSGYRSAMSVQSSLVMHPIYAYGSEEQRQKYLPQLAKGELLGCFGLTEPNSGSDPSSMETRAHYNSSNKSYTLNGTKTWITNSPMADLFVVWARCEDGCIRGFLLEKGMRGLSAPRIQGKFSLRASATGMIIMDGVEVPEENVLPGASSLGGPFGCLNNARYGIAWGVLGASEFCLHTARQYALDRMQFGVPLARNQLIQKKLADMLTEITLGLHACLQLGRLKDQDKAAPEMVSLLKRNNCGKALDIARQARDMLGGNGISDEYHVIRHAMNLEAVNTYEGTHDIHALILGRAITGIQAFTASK
# Sequence of UniProt P06280 (P06280 whole entry, looked up): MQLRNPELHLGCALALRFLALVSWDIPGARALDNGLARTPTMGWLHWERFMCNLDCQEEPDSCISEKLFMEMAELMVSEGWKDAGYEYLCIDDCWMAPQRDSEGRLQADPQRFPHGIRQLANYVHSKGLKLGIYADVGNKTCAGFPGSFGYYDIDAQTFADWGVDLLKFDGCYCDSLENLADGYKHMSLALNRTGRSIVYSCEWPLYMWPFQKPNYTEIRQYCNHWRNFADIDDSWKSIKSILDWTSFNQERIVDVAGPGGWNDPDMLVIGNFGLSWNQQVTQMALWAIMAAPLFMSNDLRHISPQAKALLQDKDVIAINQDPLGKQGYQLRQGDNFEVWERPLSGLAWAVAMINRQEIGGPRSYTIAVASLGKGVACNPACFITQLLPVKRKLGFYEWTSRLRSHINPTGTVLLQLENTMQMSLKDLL
# Sequence of UniProt O15347 (O15347 whole entry, looked up): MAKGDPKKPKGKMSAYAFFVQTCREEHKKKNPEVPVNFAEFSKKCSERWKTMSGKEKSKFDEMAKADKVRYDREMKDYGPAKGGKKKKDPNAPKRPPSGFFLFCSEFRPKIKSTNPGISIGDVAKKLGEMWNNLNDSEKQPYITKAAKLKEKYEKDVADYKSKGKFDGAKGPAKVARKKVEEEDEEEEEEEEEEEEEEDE
# Sequence of UniProt P39748 (P39748 whole entry, looked up): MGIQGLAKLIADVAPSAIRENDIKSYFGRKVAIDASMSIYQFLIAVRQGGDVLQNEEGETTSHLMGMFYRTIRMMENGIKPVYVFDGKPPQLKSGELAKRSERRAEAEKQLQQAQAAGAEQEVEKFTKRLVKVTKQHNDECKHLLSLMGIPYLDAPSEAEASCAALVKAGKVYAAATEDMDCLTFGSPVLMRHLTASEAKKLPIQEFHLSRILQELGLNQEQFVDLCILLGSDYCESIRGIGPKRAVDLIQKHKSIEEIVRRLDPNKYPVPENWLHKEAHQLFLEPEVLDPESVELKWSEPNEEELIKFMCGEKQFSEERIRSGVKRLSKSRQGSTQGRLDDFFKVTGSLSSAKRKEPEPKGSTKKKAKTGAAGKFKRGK
# Sequence of UniProt O15117 (O15117 whole entry, looked up): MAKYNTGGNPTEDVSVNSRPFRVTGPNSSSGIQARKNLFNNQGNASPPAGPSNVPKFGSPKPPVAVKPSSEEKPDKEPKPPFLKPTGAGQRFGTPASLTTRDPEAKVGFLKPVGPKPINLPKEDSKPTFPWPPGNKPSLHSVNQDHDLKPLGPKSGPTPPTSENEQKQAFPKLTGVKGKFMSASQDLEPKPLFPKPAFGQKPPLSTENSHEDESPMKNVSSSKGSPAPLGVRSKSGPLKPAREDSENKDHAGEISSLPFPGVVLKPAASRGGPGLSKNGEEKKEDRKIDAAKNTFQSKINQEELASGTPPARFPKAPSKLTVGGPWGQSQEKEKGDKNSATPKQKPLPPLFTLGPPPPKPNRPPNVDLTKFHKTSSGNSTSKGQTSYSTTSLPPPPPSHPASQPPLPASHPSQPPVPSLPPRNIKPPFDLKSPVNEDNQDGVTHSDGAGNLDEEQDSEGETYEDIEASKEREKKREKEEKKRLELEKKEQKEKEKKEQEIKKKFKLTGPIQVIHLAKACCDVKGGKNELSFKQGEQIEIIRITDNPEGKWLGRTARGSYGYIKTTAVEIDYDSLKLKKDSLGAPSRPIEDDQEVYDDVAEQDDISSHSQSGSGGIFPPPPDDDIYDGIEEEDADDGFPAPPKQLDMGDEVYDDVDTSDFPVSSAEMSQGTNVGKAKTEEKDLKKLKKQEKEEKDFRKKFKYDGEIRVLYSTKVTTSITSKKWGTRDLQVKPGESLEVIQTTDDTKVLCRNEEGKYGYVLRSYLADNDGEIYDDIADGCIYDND
# Sequence of UniProt Q9BYC5 (Q9BYC5 whole entry, looked up): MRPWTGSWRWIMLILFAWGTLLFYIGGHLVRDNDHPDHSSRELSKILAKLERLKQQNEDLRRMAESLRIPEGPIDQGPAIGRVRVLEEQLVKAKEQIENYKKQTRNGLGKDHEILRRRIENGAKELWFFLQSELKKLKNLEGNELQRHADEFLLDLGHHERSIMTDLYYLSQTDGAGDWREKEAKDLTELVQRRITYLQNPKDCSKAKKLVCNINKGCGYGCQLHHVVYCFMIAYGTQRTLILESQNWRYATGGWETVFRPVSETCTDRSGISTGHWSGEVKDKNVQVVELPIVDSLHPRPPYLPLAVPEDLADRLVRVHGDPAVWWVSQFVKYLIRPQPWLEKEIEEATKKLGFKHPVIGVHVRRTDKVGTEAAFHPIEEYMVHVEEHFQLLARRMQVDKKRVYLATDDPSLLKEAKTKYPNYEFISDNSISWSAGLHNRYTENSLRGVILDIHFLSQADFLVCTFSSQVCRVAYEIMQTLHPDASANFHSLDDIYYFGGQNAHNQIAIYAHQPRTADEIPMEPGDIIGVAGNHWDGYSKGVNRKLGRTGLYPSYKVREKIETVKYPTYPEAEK
# Sequence of UniProt P0CL80 (P0CL80 whole entry, looked up): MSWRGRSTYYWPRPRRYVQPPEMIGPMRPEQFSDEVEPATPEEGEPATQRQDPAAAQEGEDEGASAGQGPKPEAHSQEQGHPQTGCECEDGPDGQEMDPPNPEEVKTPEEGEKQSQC
Target,log2 fold change [1],log2 fold change [2],log2 fold change [3],log2 fold change [4],log2 fold change (entinostat),log2 fold change (vorinostat),log2 fold change (citarinostat),log2 fold change (silmitasertib),log2 fold change [5],log2 fold change [6]
GALNT11 (UniProt Q8NCW6),0.001,-0.119,-0.224,-0.023,-0.012,0.01,0.079,0.027,-0.021,0.002
HEXB (UniProt P07686),0.003,-0.051,-0.145,-0.034,0.004,-0.042,0.033,0.007,-0.034,-0.003
GCDH (UniProt Q92947),0.015,0.031,0.052,0.006,-0.002,0.103,0.025,-0.05,-0.019,0.009
HAX1 (UniProt O00165),-0.106,-0.165,-0.174,-0.06,0.021,0.115,-0.019,-0.032,0.036,-0.074
HDGFL2 (UniProt Q7Z4V5),-0.273 (active),-0.05,-0.022,-0.052,-0.139,0.024,-0.032,0.033,-0.093,-0.018
HECTD1 (UniProt Q9ULT8),-0.036,-0.087,-0.017,-0.01,0.042,0.06,0.123,0.075,-0.027,-0.17
FUT8 (UniProt Q9BYC5),-0.022,0.094,-0.107,-0.014,0.042,-0.001,0.108,0.013,-0.146,0.027
GAGE12F (UniProt P0CL80),0.029,-0.013,0.083,-0.059,0.031,0.024,0,0.01,0.021,-0.08
GTF2A1 (UniProt P52655),-0.029,0.249,0.01,0.093,-0.116,-0.031,-0.035,0.004,-0.028,0.016
GLB1 (UniProt P16278),0.02,0.002,-0.097,-0.043,0.01,-0.065,0.005,0.021,-0.003,-0.044
GTF3A (UniProt Q92664),-0.04,-0.095,0.046,-0.098,-0.013,0.026,0.06,0.043,0.011,-0.072
HMGB3 (UniProt O15347),0.025,0.153,0.143,0.136,-0.032,-0.044,-0.159,-0.068,-0.043,0.146
GMEB2 (UniProt Q9UKD1),-0.039,-0.079,0.056,-0.119,0.064,0.063,0.086,0.044,-0.194,-0.037
GLA (UniProt P06280),0.04,-0.049,-0.143,-0.066,-0.034,0.056,0.027,-0.03,-0.036,0.029
HNRNPUL1 (UniProt Q9BUJ2),-0.059,0.028,-0.081,-0.059,-0.012,0.03,0.002,0.034,0.08,-0.046
IFRD1 (UniProt O00458),-0.035,-0.275,-0.058,-0.009,-0.08,-0.25,-0.035,0.175,0.022,-0.016
FLNA (UniProt P21333),-0.069,-0.069,-0.093,-0.072,0.042,0.061,0.062,0.11,-0.002,-0.032
GUK1 isoform 2 (UniProt Q16774),-0.126,-0.029,-0.059,-0.064,0.065,-0.002,0.031,0.044,-0.094,0.122
IFT80 isoform 3 (UniProt Q9P2H3),0.027,0.031,-0.081,0.003,-0.005,0.04,0.011,-0.085,-0.086,-0.093
FEN1 (UniProt P39748),-0.022,-0.154,-0.28,-0.157,0.034,0.246,0.111,-0.1,-0.129,0.035
FYB1 isoform 3 (UniProt O15117),-0.045,0.007,0.017,0.02,0.025,-0.02,0.093,-0.097,-0.037,-0.002
GATA1 (UniProt P15976),0.009,0.012,-0.018,0.059,-0.084,-0.164,-0.166,0.065,-0.039,-0.096
ICAM1 (UniProt P05362),0.016,0.109,0.087,0.008,-0.026,-0.008,0.024,-0.028,-0.07,-0.06
GCSH (UniProt P23434),0.027,0.037,0.073,0.027,-0.049,0.057,0.022,0.193,-0.144,-0.04
FRA10AC1 isoform 3 (UniProt Q70Z53),-0.069,0.114,-0.121,-0.077,0.019,0.065,0.08,0.129,-0.091,-0.232
FUBP3 (UniProt Q96I24),-0.023,0.024,-0.048,-0.011,0.003,0.062,-0.005,0.045,0.186,0.006
GNAI3 (UniProt P08754),-0.016,0.022,-0.046,0.003,-0.04,-0.016,-0.018,0.052,-0.027,-0.076
H1FX (UniProt Q92522),0.248,0.165,0.153,0.118,-0.072,0,-0.122,0.078,0.227,-0.12
HIKESHI (UniProt Q53FT3),0,-0.045,-0.046,-0.053,-0.003,-0.05,0.021,0.002,0.026,-0.056
HBA1 (UniProt P69905),0.016,0.032,0.003,0.103,0.059,-0.031,0.007,-0.036,-0.037,0.012
